Data from PubChem BioAssay (NCATS).
Results filed as inconclusive are left out. The source made the active and inactive calls. The call rests on the fitted dose curve; in most records, active means well fitted inhibition curve with a large enough effect; inconclusive means small, poorly fitted or top-dose-only effect; inactive means no such curve, though single readings can be large or run the other way.

molecular target: Cytochrome P450 2D6 (Homo sapiens) (UniProt P10635); experiment: qHTS Assay for Inhibitors and Substrates of Cytochrome P450 2D6 (AID 891); conditions: recombinant CYP2D6, luciferin-ME EGE luminescence; series mostly up to 11.4 µM;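 further: luciferin methyl ether substrate demethylated by CYP2D6 with NADPH regeneration; nearly all actives have a fitted effect of over 60% in size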
Sequence (P10635 whole entry, looked up): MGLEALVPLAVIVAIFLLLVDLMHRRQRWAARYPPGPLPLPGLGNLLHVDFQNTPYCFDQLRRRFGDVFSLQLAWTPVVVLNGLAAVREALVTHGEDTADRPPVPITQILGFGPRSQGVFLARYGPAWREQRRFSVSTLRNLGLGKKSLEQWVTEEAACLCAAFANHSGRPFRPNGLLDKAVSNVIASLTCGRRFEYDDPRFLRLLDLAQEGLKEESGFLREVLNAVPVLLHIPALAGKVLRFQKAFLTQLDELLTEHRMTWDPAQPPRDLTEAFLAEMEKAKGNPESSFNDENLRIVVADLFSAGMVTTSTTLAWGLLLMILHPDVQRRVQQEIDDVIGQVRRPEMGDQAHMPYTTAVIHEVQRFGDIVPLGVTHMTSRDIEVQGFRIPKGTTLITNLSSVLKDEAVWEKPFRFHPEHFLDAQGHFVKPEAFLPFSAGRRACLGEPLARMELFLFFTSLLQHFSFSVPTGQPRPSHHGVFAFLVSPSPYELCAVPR
How it was run: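 Human CYP2D6 (5 nM) with 30 uM Luciferin-ME EGE (at Km) in 100 mM KPO4, compound preincubated 10 min, then NADPH regeneration system for 60 min at room temperature. Luciferin read by luminescence; normalized to 1.43 uM quinidine.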

Potency, inactive:
COC(=O)NC(c1ccccc1)[C@@]1(C(=O)OC)CCCC1=O (stereo partly drawn)
CCOC(=O)[C@]1(C(NC(=O)OC)c2cccc(C)c2)CCCC1=O (stereo partly drawn)
CCOC(=O)OCC1OC(c2ccccc2)C=CC1Oc1ccc2oc(=O)cc(C)c2c1 (stereo not drawn)
COC(=O)NC(c1ccco1)[C@@]1(C(=O)OC)CCCC1=O (stereo partly drawn)
CC1CCC(C(=O)O)NC1c1cccc(N2CCOCC2)c1 (stereo not drawn)
CC1CCC2C(=O)N3C(CCC(C)[C@@H]3c3ccc(-c4ccco4)cc3)C(=O)N2C1c1cccc(N2CCCC2=O)c1 (stereo partly drawn)
COC(=O)NC(CC(C)=O)c1ccccc1 (stereo not drawn)
O=C(/C=C/c1ccccc1)N1CCCC1CO (stereo not drawn)
OCC1OC(c2ccccc2)C=CC1Oc1ccc(C2CCCC2)cc1 (stereo not drawn)
CC1(C)OC(C(O)(c2cc(F)c(F)c(F)c2)c2cc(F)c(F)c(F)c2)C(C(O)(c2cc(F)c(F)c(F)c2)c2cc(F)c(F)c(F)c2)O1 (stereo not drawn)
CCCCCCC/C=C/C1=CC2(C)CC1(C)C(CCCCCCC)CC2=O (stereo not drawn)
COc1cccc(C2NC(C(=O)O)CCC2C)c1 (stereo not drawn)
CCOC(=O)CCCCC1=CC2=CC(=O)C(C)(O)C(=O)C2=CO1 (stereo not drawn)
C=CCc1cccc(C2NC(C(=O)O)CCC2C)c1 (stereo not drawn)
Cc1ccc(OC2C(O)COC2/C=C/C#Cc2ccc(C(C)(C)C)cc2)cc1 (stereo not drawn)
COC(=O)NC(c1ccccc1)[C@]1(C(C)=O)CCCC1=O (stereo partly drawn)
CC(=O)OCC1OC(C#CC2=CCCCC2)C=CC1OC(C)=O (stereo not drawn)
CC1CN2C(CCC(C)C2c2ccc(Br)cc2)C(=O)O1 (stereo not drawn)
